Test results as given in PubChem BioAssay (NCATS).

assay: qHTS profiling of the MIPE4 collection as inhibitors of Plasmodium falciparum (DD2) proliferation (AID 743345); conditions: P. falciparum Dd2 in erythrocytes, SYBR Green DNA, 72 h; at 28.5 µM (top of the series) unless noted
Method in brief: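 Erythrocytes infected with P. falciparum (0.3% parasitemia, 2.5% hematocrit) incubated with compounds 72 h at 37 C, 5% CO2. Lysis with saponin/Triton buffer containing SYBR Green I, overnight at room temperature in the dark; DNA fluorescence (485/535 nm) normalised to 0.29 uM artemisinin and DMSO.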

| SMILES | parasite growth remaining, % of DMSO control (lower = more inhibition) |
| --- | --- |
| O=C(O)C=Cc1ccc(O)c(O)c1 | 82.5% |
| CC=CCC(C)C(O)C1C(=O)NC(CC)C(=O)N(C)CC(=O)N(C)C(CC(C)C)C(=O)NC(C(C)C)C(=O)N(C)C(CC(C)C)C(=O)NC(C)C(=O)NC(C)C(=O)N(C)C(CC(C)C)C(=O)N(C)C(CC(C)C)C(=O)N(C)C(C(C)C)C(=O)N1C (configuration not stated) | 6.98% |
| CC1CCC(C(=O)N(c2cc(C#CC(C)(C)C)sc2C(=O)O)C2CCC(O)CC2)CC1 (configuration not stated) | 54.5% |
| CN(C)CCC=C1c2ccccc2COc2ccc(CC(=O)O)cc21 | 91.8% |
| CO[C@H]1C(=O)[C@]2(C)[C@@H](OC)C[C@H]3OC[C@@]3(OC(C)=O)[C@H]2[C@H](OC(=O)c2ccccc2)[C@]2(O)C[C@H](OC(=O)[C@H](O)[C@@H](NC(=O)OC(C)(C)C)c3ccccc3)C(C)=C1C2(C)C | 13.7% |
| C=CCc1ccc(O)c(-c2ccc(O)c(CC=C)c2)c1 | 75.6% |
| Cc1ccc(/C=N/NC(=O)c2ccccc2Oc2ccccc2)o1 | 103% |
| N[C@H](CSC(c1ccccc1)(c1ccccc1)c1ccccc1)C(=O)O | 86.8% |
| NC(=O)c1cccc(-c2cc(Nc3ccc(OC(F)(F)F)cc3)ncn2)c1 | 63.7% |
| Nc1ncnc2ccccc12 | 98.4% |
| O=C1NC(=O)C(=Cc2ccc3c(c2)OC(F)(F)O3)S1 | 95.4% |
| C[C@]12CC[C@@H]3c4ccc(O)cc4C[C@@H](CCCCCCCCCS(=O)CCCC(F)(F)C(F)(F)F)[C@H]3[C@H]1CC[C@H]2O (some centres not stated) | 8.45% |
| N#C[C@H]1C[C@H]2C[C@@H]2N1C(=O)[C@@H](N)C12CC3CC(CC(O)(C3)C1)C2 | 103% |
| CC(C)C(C)C=CC(C)C1CCC2C3=CC=C4CC(O)CCC4(C)C3CCC21C (configuration not stated) | 102% |
| O=C(O)c1ccccc1C(=O)Nc1ccc(-c2ccccc2)cc1 | 104% |
| O=C1NC(=O)C(=Cc2ccc3nccnc3c2)S1 | 92.6% [at 9.64 µM] |
| COc1ccc2c3c1OC1C[C@@H](O)C=C[C@@]31CCN(C)C2 (some centres not stated) | 100% |
| CCOC(=O)C1=C(N)Oc2ccc(Br)cc2C1C(C#N)C(=O)OCC (configuration not stated) | 95.8% |
| Cc1cc(OCCCc2c(C(=O)O)n(Cc3cccnc3)c3c(-c4c(COc5ccc(N6CCN([S+](C)(=O)[O-])CC6)cc5)nn(C)c4C)cccc23)cc(C)c1Cl | 8.65% |

| SMILES | parasite growth remaining, % of DMSO control (lower = more inhibition) |
| --- | --- |
| CON=C(C(=O)N[C@@H]1C(=O)N2C(C(=O)OCOC(=O)C(C)(C)C)=C(C=Cc3scnc3C)CS[C@H]12)c1csc(N)n1 | 96% |
| Cc1ccc(Nc2cc(-c3cccc(N4C(=O)c5ccccc5C4=O)c3)ncn2)cc1NS(C)(=O)=O | 83.3% |
| CC(C)OC(=O)CCCC=CC[C@@H]1[C@H](C=C[C@@H](O)COc2cccc(C(F)(F)F)c2)[C@H](O)C[C@@H]1O | 76.3% |
| COc1ccc(-c2coc3cc(O)ccc3c2=O)cc1 | 8.21% |
| NC(=O)c1cnc(-c2ccc(C3(N)CCC3)cc2)c(-c2ccccc2)c1 | 65.3% |
| CC[C@@]1(O)C[C@H](O[C@H]2C[C@H](N(C)C)[C@H](O[C@H]3C[C@H](O)[C@H](O[C@H]4CCC(=O)[C@H](C)O4)[C@H](C)O3)[C@H](C)O2)c2c(cc3c(c2O)C(=O)c2c(O)cccc2C3=O)[C@@H]1C(=O)OC | 4.79% |
| O=C(NCc1ccccc1)c1csc(Nc2ccncn2)n1 | 79.6% |
| Cc1[nH]c(C=C2C(=O)Nc3ccc(S(=O)(=O)Cc4c(Cl)cccc4Cl)cc32)c(C)c1C(=O)N1CCC[C@H]1CN1CCCC1 | 8.07% |
| c1cc(-c2sc(-c3ccncc3)c(-c3ccncc3)c2-c2ccncc2)ccn1 | 81.7% |
| NS(=O)(=O)c1ccc(NC2=CC(=O)c3ccccc3C2=O)cc1 | 9.74% |
| NC(=O)NN=Cc1ccc([N+](=O)[O-])o1 | 48.9% |
| Cc1c(NC(=O)c2ccc(C(C)(C)C)cc2)cccc1-c1cn(C)c(=O)c(Nc2ccc(C(=O)N3CCOCC3)cc2)n1 | 6.89% |
| O=c1cc(-c2cccc3c2Sc2ccccc2S3)oc(N2CCOCC2)c1 | 90.2% |
| Clc1ccc(CCC(Cn2ccnc2)Sc2c(Cl)cccc2Cl)cc1 (configuration not stated) | 6.42% |
| CC(=O)OC1C(C)OC(Oc2c(-c3ccc(O)cc3)oc3cc(O)cc(O)c3c2=O)C(O)C1OC(C)=O (configuration not stated) | 72.5% |
| NC(=O)c1cccc2[nH]c(-c3ccc([C@H]4CCCN4)cc3F)nc12 | 43.5% |
| Cc1c(O)cccc1C(=O)N[C@@H](CSc1ccccc1)[C@H](O)CN1C[C@H]2CCCC[C@@H]2C[C@@H]1C(=O)NC(C)(C)C | 36% |
| Oc1ccc(C2=Cc3ccc(O)cc3OC2)cc1 | 34.7% |
